The AC50 is the midpoint of the concentration-response curve, whichever way the signal moves.

These results are taken from PubChem BioAssay (EPA / NIEHS).

In test [1] the target is Nuclear receptor subfamily 1 group I member 2 (Mus musculus) (UniProt O54915). The test is described as follows: ATG_mPXR_XSP1: Attagene TRANS-FACTORIAL Multi-Species (XSP1) HepG2 Assay for mouse Pregnane X Receptor (PXR) (AID 2283803). In a few lines:
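Transiently transfected HepG2 cells expressing a receptor-Gal4 chimera drive a GAL4-UAS reporter; 3 nM 6-alpha-fluorotestosterone included. Reporter mRNA read 24 h post-dose by RT-PCR and capillary electrophoresis; gain of signal relative to DMSO.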

The target of test [2] is zebrafish Thyroid Hormone Receptor alpha (TRa), thraa (gene 30670) (UniProt Q98867). The test is described as follows: ATG_zfTRa_XSP1: Attagene TRANS-FACTORIAL Multi-Species (XSP1) HepG2 Assay for zebrafish Thyroid Hormone Receptor alpha (TRa) (AID 2283807). A digest of the protocol: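 HepG2 cells transiently transfected with GAL4-UAS reporter units including a zebrafish TRa–Gal4 chimera, dosed 24 h with 3 nM 6-alpha-fluorotestosterone present. Reporter mRNA quantified by RT-PCR and capillary electrophoresis; gain versus DMSO.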

A short description of test [3]: ATG_XTT_Cytotoxicity_XSP1: Cytotoxicity Assessment in the Attagene TRANS-FACTORIAL Multi-Species (XSP1) HepG2 Assay (AID 2283810). In a few lines:
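XTT viability readout taken at 24 hours post-dosing in HepG2 liver cells co-treated with 3 nM 6-alpha-fluorotestosterone. Signal loss relative to DMSO controls reflects cytotoxicity.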

Test [4] is described as follows: ATG_M_06_XSP2: Attagene TRANS-FACTORIAL Multi-Species (XSP2) HepG2 Assay for M06 Transcription Factor (Internal Marker) (AID 2283811).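 Also: hits are increases in signal above the DMSO baseline.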 In a few lines:
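HepG2 cells transiently transfected with GAL4-UAS multi-reporter constructs, dosed 24 h with 3 nM 6-alpha-fluorotestosterone plus 1.5 nM norgestrel present to stimulate androgen receptor. Reporter mRNA quantified by RT-PCR, 6-FAM labelling, HpaI digestion and capillary electrophoresis; gain-of-signal fitted versus DMSO baseline.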

For test [5], the target named is GAL4 Transcription Factor (Internal Marker), GAL4 (gene 855828) (UniProt P04386). The test is described as follows: ATG_GAL4_XSP2: Attagene TRANS-FACTORIAL Multi-Species (XSP2) HepG2 Assay for GAL4 Transcription Factor (Internal Marker) (AID 2283814).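 Also: GAL4 reporter mRNA background control in MRTU transfected cells not a receptor target.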 A digest of the protocol:
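HepG2 cells transiently transfected with GAL4-UAS reporter units, stimulated with 3 nM 6-alpha-fluorotestosterone plus 1.5 nM norgestrel, dosed 24 h. Reporter mRNA by RT-PCR/capillary electrophoresis; gain-of-signal fit versus DMSO, background control.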

The target in test [6] is chicken Estrogen Receptor (ERa), ESR1 (gene 396099) (UniProt P06212). Briefly: ATG_chERa_XSP2: Attagene TRANS-FACTORIAL Multi-Species (XSP2) HepG2 Assay for chicken Estrogen Receptor (ERa) (AID 2283817).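 Also: actives raise reporter signal above DMSO so AC50 reflects ER activation.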 In a few lines: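 HepG2 cells transiently transfected with multiplexed GAL4-UAS reporter units expressing chimeric chicken ERa-Gal4; 24 h compound exposure. Reporter mRNA measured by RT-PCR with 6-FAM labelling, HpaI digestion and capillary electrophoresis; gain-of-signal fitted versus DMSO.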

The nature of test [7]: ATG_M_19_XSP2: Attagene TRANS-FACTORIAL Multi-Species (XSP2) HepG2 Assay for M32 Transcription Factor (Internal Marker) (AID 2283822). A digest of the protocol:
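Internal background marker in a multi-species nuclear receptor TRANS panel: transfected HepG2 cells exposed 24 h, with 3 nM 6-alpha-fluorotestosterone and 1.5 nM norgestrel present. Readout is RT-PCR of reporter transcripts resolved by capillary electrophoresis, gain-of-signal versus DMSO.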

Test [8] deals with zebrafish Estrogen Receptor (ER2b), gene 317733. The test is described as follows: ATG_zfER2b_XSP2: Attagene TRANS-FACTORIAL Multi-Species (XSP2) HepG2 Assay for zebrafish Estrogen Receptor (ER2b) (AID 2283823).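 Also: fitted upward as reporter gain over DMSO so potency reflects activation.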 A digest of the protocol:
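Cells used were HepG2, transiently transfected with chimeric nuclear receptor-Gal4 reporter units. After 24 h of chemical treatment, reporter transcripts were amplified by RT-PCR, labelled and sized by capillary electrophoresis, with induction analysed relative to DMSO.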

Test [9] concerns the target Peroxisome proliferator-activated receptor gamma (Homo sapiens) (UniProt P37231). The test is described as follows: ATG_hPPARg_XSP2: Attagene TRANS-FACTORIAL Multi-Species (XSP2) HepG2 Assay for human Peroxisome Proliferator-activated Receptor gamma (PPARg) (AID 2283829).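 Also: actives raise reporter mRNA above DMSO so AC50 reflects PPARg activation.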 In a few lines:
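After transfecting HepG2 with GAL4-UAS reporter constructs, cells are dosed for 24 h; total RNA is reverse-transcribed, PCR-amplified, FAM-labeled, HpaI-digested and resolved by capillary electrophoresis. Activity is measured as mRNA induction relative to DMSO.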

Test [10] deals with mouse Peroxisome Proliferator-activated Receptor gamma (PPARg), Pparg (gene 19016) (UniProt P37238). The test is described as follows: ATG_mPPARg_XSP2: Attagene TRANS-FACTORIAL Multi-Species (XSP2) HepG2 Assay for mouse Peroxisome Proliferator-activated Receptor gamma (PPARg) (AID 2283830).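 Also: hits are gains in reporter mRNA above DMSO so AC50 marks activation.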 A digest of the protocol:
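HepG2 cells transiently transfected with GAL4-UAS reporter units for chimeric NR-Gal4 proteins including mouse PPARg, exposed 24 h; medium contained 3 nM 6-alpha-fluorotestosterone and 1.5 nM norgestrel. Reporter mRNA quantified by RT-PCR, HpaI digestion and capillary electrophoresis, vs DMSO.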

Test [11] has as its target Nuclear receptor subfamily 1 group I member 2 (Mus musculus) (UniProt O54915). Briefly: ATG_mPXR_XSP2: Attagene TRANS-FACTORIAL Multi-Species (XSP1) HepG2 Assay for mouse Pregnane X Receptor (PXR) (AID 2283831). A digest of the protocol:
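Reporter transcripts were quantified by RT-PCR, FAM primer extension, HpaI digestion and capillary electrophoresis after 24 h of chemical exposure in transiently transfected HepG2 cells carrying chimeric receptor-GAL4 constructs; DMSO served as baseline.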

The target of test [12] is zebrafish Thyroid Hormone Receptor alpha (TRa), thraa (gene 30670) (UniProt Q98867). The test is described as follows: ATG_zfTRa_XSP2: Attagene TRANS-FACTORIAL Multi-Species (XSP1) HepG2 Assay for zebrafish Thyroid Hormone Receptor alpha (TRa) (AID 2283832).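 Also: actives raise zebrafish TRa-Gal4 reporter transcript above DMSO baseline.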 A digest of the protocol: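 Chimeric receptor-Gal4 activity was assessed in transfected human liver HepG2 cells 24 h after dosing, using reporter transcript levels detected by RT-PCR and capillary electrophoresis. DMSO served as baseline.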

In test [13] the test system is zebrafish Peroxisome Proliferator-activated Receptor gamma (PPARg), gene 557037. Briefly: ATG_zfPPARg_XSP2: Attagene TRANS-FACTORIAL Multi-Species (XSP2) HepG2 Assay for zebrafish Peroxisome Proliferator-activated Receptor gamma (PPARg) (AID 2283833).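 Also: actives increase reporter signal over DMSO so AC50 reflects activation.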 In a few lines:
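Multi-species TRANS format in HepG2, 24 h dosing; medium also contained 3 nM 6-alpha-fluorotestosterone and 1.5 nM norgestrel to stimulate androgen receptor. Zebrafish PPARg-GAL4 induced reporter mRNA was measured by RT-PCR/capillary electrophoresis.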

Test [14] in a line: ATG_M_61_XSP2: Attagene TRANS-FACTORIAL Multi-Species (XSP2) HepG2 Assay for M61 Transcription Factor (Internal Marker) (AID 2283835; active = hit-call score of the fitted dose curve at least 0.9, where 1 is the maximum; inactive = score below 0.9;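 also: active means a rise in signal above the DMSO baseline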). A digest of the protocol: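 HepG2 cells transiently transfected with multiple GAL4-UAS reporter units; 3 nM 6-alpha-fluorotestosterone and 1.5 nM norgestrel present to stimulate androgen receptor. After 24 h compound exposure, reporter mRNA measured by RT-PCR and capillary electrophoresis fluorescence, gain-of-signal versus DMSO baseline.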

Test [15] addresses human Thyroid hormone Receptor beta (TRb), THRB (gene 7068) (UniProt P10828). The test is described as follows: ATG_hTRb_XSP2: Attagene TRANS-FACTORIAL Multi-Species (XSP2) HepG2 Assay for human Thyroid hormone Receptor beta (TRb) (AID 2283840).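 Also: actives raise reporter mRNA so potency reflects agonist-like gain of signal.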 In a few lines: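 Transient transfection of human HepG2 with multi-species NR-Gal4/GAL4-UAS reporter constructs; 24 h compound treatment; RNA isolation, reverse transcription, PCR and HpaI digest; capillary electrophoresis of labeled fragments; activity fitted upward versus DMSO.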

Test [16] has as its target human CYP1A2, CYP1A2 (gene 1544) (UniProt P05177). The test is described as follows: NVS_ADME_hCYP1A2: NovaScreen (NVS) CYP450-related Enzyme Activity (ADME) Assay for human CYP1A2 (AID 2283102). A digest of the protocol: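 rec. hCYP1A2 (insect cells), cell-free; fluorogenic substrate; 0.5 h; FI read. Baseline = acetonitrile; signal loss = inhibition. 10 uM duplicate primary → conc. series for actives.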

The target of test [17] is human Aurora Kinase A - serine/threonine-protein Kinase 6 (AurA), AURKA (gene 6790) (UniProt O14965). Briefly: NVS_ENZ_hAurA: NovaScreen (NVS) Enzymatic Assay for human Aurora Kinase A - serine/threonine-protein Kinase 6 (AurA) (AID 2283142). In a few lines:
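Cell-free enzymatic assay with human Aurora A, 1 hour after dosing. Fluorescent substrate turnover detected after electrophoretic mobility shift separation of substrate and product. Screened at 25 uM, actives retested in concentration-response up to 50 uM.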

The target of test [18] is human c-Jun N-terminal Kinases (JNK2), MAPK9 (gene 5601) (UniProt P45984). Briefly: NVS_ENZ_hJNK2: NovaScreen (NVS) Enzymatic Assay for human c-Jun N-terminal Kinases (JNK2) (AID 2283171). In a few lines: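 Cell-free recombinant human JNK2 activity assay; fluorescent substrate and product separated by electrophoretic mobility shift, read 1 h after dosing. Primary duplicate screen at 25 uM; actives run in concentration-response up to 50 uM, relative to DMSO.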

Test [19] deals with Mitogen-activated protein kinase 3 (Homo sapiens) (UniProt P27361). Briefly: NVS_ENZ_hMAPK3: NovaScreen (NVS) Enzymatic Assay for human Mitogen-Activated Protein Kinase 3 (MAPK 3) (AID 2283177). In a few lines:
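Cell-free enzymatic assay with recombinant protein and specific substrate; fluorescence and electrophoretic mobility shift read-out 1 h after dosing. Primary screen duplicate at 25 uM; actives then run in concentration-response up to 50 uM, loss of signal versus DMSO.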

Test [20] deals with human Mitogen- and Stress-activated Protein Kinase-1 (Msk1), RPS6KA5 (gene 9252) (UniProt O75582). Briefly: NVS_ENZ_hMsk1: NovaScreen (NVS) Enzymatic Assay for human Mitogen- and Stress-activated Protein Kinase-1 (Msk1) (AID 2283187). A digest of the protocol:
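Recombinant kinase with fluorescent substrate; product separated by electrophoretic mobility shift, read 1 h after dosing. Screened in duplicate at 25 uM; hits (e.g. ≥30% inhibition) tested in concentration–response up to 50 uM. DMSO baseline.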

Inconclusive results are not listed. The source made the active and inactive calls. The calls were made as follows, unless noted: active = hit-call score of the fitted dose curve at least 0.9, where 1 is the maximum; inconclusive = response in the unintended direction; inactive = score below 0.9.

Chain of zebrafish Thyroid Hormone Receptor alpha (TRa), thraa (gene 30670) (Q98867 whole entry, looked up, the tested form may be a part): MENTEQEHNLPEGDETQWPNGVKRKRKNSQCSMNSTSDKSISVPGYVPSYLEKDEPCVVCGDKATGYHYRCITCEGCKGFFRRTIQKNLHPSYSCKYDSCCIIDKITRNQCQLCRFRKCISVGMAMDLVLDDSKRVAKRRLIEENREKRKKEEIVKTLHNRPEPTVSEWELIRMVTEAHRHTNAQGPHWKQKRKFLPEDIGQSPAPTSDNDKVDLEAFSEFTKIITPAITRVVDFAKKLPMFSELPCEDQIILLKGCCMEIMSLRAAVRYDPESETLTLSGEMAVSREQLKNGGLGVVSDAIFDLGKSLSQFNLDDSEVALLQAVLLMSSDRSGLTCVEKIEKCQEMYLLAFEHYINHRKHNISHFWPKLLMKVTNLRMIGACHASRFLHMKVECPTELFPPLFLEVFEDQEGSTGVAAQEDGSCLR
Chain of Nuclear receptor subfamily 1 group I member 2 (Mus musculus) (O54915 whole entry, looked up, the tested form may be a part): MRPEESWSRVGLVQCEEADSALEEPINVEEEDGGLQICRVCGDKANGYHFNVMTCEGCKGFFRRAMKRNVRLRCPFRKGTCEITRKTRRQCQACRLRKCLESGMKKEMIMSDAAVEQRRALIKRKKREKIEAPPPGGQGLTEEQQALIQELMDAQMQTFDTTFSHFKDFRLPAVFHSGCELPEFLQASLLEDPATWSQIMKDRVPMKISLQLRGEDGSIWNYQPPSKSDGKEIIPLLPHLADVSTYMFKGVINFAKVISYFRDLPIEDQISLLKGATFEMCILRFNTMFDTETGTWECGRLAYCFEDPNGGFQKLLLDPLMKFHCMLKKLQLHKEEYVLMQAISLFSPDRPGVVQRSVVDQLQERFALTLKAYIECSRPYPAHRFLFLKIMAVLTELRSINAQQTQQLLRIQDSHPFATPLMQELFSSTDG
Chain of Mitogen-activated protein kinase 3 (Homo sapiens) (P27361 whole entry, looked up): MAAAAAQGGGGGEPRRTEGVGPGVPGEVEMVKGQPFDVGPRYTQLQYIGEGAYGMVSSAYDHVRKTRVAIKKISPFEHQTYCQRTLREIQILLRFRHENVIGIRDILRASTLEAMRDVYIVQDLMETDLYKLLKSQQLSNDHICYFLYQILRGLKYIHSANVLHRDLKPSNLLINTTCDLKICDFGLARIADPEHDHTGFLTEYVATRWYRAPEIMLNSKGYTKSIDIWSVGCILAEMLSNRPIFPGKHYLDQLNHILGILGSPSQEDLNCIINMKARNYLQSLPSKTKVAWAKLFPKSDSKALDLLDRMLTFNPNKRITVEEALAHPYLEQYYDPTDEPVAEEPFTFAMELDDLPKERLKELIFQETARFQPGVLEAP
Chain of human Aurora Kinase A - serine/threonine-protein Kinase 6 (AurA), AURKA (gene 6790) (O14965 whole entry, looked up): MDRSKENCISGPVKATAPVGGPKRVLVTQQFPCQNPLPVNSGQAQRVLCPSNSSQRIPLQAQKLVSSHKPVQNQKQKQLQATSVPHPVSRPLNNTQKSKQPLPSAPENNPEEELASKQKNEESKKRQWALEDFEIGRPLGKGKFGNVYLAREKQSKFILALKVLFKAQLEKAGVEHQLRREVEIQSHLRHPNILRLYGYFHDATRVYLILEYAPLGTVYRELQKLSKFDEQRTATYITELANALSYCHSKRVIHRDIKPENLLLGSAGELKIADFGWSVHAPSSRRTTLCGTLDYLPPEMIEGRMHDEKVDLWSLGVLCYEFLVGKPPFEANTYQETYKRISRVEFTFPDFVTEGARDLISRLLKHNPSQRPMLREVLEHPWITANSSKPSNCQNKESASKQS
Chain of GAL4 Transcription Factor (Internal Marker), GAL4 (gene 855828) (P04386 whole entry, looked up, the tested form may be a part): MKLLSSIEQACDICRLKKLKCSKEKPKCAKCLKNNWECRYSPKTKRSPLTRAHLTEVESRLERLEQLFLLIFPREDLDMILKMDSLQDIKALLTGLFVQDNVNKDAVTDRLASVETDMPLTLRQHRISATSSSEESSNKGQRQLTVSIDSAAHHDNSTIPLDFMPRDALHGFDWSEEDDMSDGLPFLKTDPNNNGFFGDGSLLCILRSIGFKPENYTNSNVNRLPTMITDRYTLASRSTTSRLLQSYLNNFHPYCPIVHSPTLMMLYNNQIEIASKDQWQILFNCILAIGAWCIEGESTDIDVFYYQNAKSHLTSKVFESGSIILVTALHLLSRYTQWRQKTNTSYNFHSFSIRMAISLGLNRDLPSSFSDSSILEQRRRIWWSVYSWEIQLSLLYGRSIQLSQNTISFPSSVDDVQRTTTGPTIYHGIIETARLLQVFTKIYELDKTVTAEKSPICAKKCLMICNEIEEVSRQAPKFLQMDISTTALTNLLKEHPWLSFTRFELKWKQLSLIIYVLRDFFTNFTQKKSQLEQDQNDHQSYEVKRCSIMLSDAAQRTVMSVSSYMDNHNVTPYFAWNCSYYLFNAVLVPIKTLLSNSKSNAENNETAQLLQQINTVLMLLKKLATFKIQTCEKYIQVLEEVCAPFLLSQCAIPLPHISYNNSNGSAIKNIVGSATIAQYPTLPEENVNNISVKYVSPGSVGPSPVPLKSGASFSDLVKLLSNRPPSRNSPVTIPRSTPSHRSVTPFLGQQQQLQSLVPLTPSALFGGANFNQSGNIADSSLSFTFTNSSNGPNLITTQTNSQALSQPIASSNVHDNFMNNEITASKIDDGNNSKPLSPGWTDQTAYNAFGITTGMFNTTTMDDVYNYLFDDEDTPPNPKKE
Chain of chicken Estrogen Receptor (ERa), ESR1 (gene 396099) (P06212 whole entry, looked up, the tested form may be a part): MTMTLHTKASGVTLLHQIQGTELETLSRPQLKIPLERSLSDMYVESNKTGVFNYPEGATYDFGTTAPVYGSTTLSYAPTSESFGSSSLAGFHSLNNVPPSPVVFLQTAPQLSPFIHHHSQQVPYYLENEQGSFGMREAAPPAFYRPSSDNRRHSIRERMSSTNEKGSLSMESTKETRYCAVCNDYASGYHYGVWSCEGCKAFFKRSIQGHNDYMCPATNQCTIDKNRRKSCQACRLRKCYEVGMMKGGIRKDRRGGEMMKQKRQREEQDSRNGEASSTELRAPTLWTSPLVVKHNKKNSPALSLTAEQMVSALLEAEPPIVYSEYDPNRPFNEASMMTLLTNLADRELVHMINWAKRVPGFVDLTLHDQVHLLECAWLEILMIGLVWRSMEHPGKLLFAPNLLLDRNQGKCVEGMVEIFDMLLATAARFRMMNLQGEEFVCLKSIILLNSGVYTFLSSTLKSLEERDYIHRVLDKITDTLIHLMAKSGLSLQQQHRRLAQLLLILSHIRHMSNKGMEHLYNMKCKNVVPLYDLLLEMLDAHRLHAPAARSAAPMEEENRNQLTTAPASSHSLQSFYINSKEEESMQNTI
Chain of Peroxisome proliferator-activated receptor gamma (Homo sapiens) (P37231 whole entry, looked up, the tested form may be a part): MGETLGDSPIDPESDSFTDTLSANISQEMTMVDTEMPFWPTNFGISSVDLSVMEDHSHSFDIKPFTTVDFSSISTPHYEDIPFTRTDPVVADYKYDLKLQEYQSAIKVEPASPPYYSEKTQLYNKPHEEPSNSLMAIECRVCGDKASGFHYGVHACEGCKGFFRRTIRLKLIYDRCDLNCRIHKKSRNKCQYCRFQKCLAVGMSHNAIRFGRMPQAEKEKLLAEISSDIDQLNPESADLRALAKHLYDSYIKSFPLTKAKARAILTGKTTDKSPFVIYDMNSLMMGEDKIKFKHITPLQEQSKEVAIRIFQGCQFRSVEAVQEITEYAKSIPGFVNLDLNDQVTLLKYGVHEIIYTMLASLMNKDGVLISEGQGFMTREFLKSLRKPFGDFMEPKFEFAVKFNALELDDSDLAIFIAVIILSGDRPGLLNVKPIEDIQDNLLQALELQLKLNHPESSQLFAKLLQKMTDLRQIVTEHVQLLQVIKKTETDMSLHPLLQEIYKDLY
Chain of mouse Peroxisome Proliferator-activated Receptor gamma (PPARg), Pparg (gene 19016) (P37238 whole entry, looked up, the tested form may be a part): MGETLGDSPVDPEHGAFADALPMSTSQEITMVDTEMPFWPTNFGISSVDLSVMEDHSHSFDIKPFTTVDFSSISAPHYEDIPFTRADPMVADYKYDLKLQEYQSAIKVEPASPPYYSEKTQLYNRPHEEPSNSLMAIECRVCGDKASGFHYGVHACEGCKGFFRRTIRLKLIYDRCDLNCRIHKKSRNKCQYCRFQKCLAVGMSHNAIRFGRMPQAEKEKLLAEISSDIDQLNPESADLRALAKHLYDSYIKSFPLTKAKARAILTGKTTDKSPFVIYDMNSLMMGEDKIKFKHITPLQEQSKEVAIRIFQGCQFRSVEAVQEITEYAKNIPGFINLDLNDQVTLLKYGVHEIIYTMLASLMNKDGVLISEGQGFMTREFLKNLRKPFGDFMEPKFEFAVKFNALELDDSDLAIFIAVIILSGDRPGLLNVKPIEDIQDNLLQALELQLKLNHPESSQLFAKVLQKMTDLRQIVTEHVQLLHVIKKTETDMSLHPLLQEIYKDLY
Chain of human Thyroid hormone Receptor beta (TRb), THRB (gene 7068) (P10828 whole entry, looked up, the tested form may be a part): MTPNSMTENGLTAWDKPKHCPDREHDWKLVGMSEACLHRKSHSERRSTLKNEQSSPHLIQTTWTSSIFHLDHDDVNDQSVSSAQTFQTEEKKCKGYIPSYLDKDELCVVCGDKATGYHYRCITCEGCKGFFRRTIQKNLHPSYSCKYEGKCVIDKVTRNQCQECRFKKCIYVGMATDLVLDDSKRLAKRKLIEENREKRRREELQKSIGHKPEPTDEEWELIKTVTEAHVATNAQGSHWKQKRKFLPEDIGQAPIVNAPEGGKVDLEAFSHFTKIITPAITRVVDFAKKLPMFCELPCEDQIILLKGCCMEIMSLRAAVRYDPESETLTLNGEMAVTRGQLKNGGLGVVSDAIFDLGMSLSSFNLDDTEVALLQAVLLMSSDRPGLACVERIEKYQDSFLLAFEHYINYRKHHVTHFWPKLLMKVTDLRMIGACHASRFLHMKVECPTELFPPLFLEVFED

Regarding `CC(=O)c1cc2c(cc1C)C(C)(C)C(C)CC2(C)C` (stereo not given), the half-maximal activity concentration (AC50) was 1000 nM (active) in test [1]; 145 µM (active) in test [2]; 26.7 µM (active) in test [8]; 41.9 µM (active) in test [9]; 49.4 µM (active) in [10]; 1.8 µM (active) in test [11]. Also, the call in [3], in [4], in test [5], in [6], in [7] and in test [12] was inactive. Further, the call in [13], in test [14] and in test [15] was inactive.
`N#CCCCCC#N`: the compound was classed as inactive in test [16], in [17], in test [18], in test [19] and in [20].
